# Screens (PubChem BioAssay)
# Compounds with a hit are over-represented: about 4.6% of the library has one in this group of screens.
# tim10-1 inh = growth inhibitors of tim10-1 mutant yeast. S. cerevisiae tim10-1 ts strain growth, BacTiter-Glo, 24 h. inhibition, % at 20 µM. 2.2% of 330,000 active. AID 463190;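 active means inhibition of at least 40%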;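 further: mutant grown at 25 °C; 0% = DMSO wells with yeast and 100% = wells holding no yeast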
# SKKanGAS inh = SKKanGAS growth inhibition; S. pyogenes SKKanGAS, kanamycin growth, BacTiter-Glo, 6 h; inhibition, % at 7.5 µM; 1.3% of 300,000 active; AID 1662;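 active means mean replicate score, as percent of positive control median, at least 50; inconclusive means mean below 50 but one replicate at or above 50; inactive means mean and every replicate below 50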;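 further: strain carries kanamycin resistance gene driven by streptokinase promoter and grows in 40 µg/ml kanamycin; loss of luminescence reflects streptokinase promoter inhibition or plain growth inhibition; 0% = median of DMSO wells and 100% = positive control at its reference dose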
# tim23-1 inh = tim23-1 yeast growth inhibition. S. cerevisiae tim23-1 growth, BacTiter-Glo luminescence, 24 h. inhibition, % at 20 µM. 1.3% of 330,000 active;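 active means growth inhibition of the mutant yeast at or above 50%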;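 further: temperature-sensitive mutant grown at 25 °C; plate controls were DMSO-treated mutant yeast for no effect and medium wells lacking yeast for full effect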
# NLRP3 yeast inh = NALP3 inhibition in yeast. 0.39% of 330,000 active. AID 2825. Yeast reconstituted NLRP3/ASC/caspase-1, beta-gal luminescence, 24 h. inhibition, % at 10 µM;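 active means inhibition of 50% or more; inactive means inhibition below 50%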;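 further: plate controls were induced DMSO wells for no effect and uninduced yeast grown without galactose for full effect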
# PfHsp90 set2 = inhibits growth of yeast expressing Plasmodium falciparum Hsp90; S. cerevisiae expressing PfHsp90, BacTiter-Glo ATP, 48 h; yeast lacking PDR1 and PDR3 efflux regulators; inhibition, % at 9.4 µM; 0.32% of 310,000 active;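 active means every replicate shows inhibition above about 80%, whatever the replicate mean, limit read from the data; inconclusive means mean inhibition reaches the set limit but some replicate falls short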;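 further: 0% = DMSO neutral controls and 100% = 20 µM radicicol positive controls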
# TIM10 inh = growth inhibitors of TIM10 yeast strain. S. cerevisiae TIM10 strain growth, BacTiter-Glo luminescence, 24 h. inhibition, % at 10 µM. 1.4% of 330,000 active. AID 463195;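 active means inhibition of 40% or more at the single tested concentration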;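 further: wild-type TIM10 isogenic control strain grown at permissive 25 °C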
# tim10 confirm = TIM10 yeast growth inhibition, confirmed; S. cerevisiae tim10 strain growth, BacTiter-Glo luminescence, 24 h; shares compounds with TIM10 inh; 63% of 4,600 active; inhibition, % at 10 µM;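 active means inhibition of yeast growth at or above a set limit in either of two replicates at 10 µM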;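 further: this counterscreen used the strain with wild-type TIM10; 0% = yeast with DMSO and 100% = medium wells lacking yeast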
# * = called active by the depositor; ? = inconclusive; nt = not tested or not shown.
SMILES,tim10-1 inh,SKKanGAS inh,tim23-1 inh,NLRP3 yeast inh,PfHsp90 set2,TIM10 inh,tim10 confirm
COCCNC(=O)CN1C(=O)NC2(CCCc3ccccc32)C1=O (stereo not given),-12,-2,-3,2,1,11,nt
C=CCN=c1scc(-c2ccccc2)n1/N=C/c1ccccn1,28,-6,45,20,-23,48*,43*
O=c1[nH]cnc2c1c(-c1ccccc1)cn2-c1ccc(Br)cc1,31,4,43,-63,-91,42*,38*
Nc1cc(OC(=O)c2cccs2)nn1S(=O)(=O)c1ccccc1,37,3,15,0,-12,55*,1
C/C(=N\NC(=O)CNc1cccc2ccccc12)c1ccccc1,28,1,31,15,8,42*,14
COc1ccc(CC(=O)NNS(=O)(=O)c2ccc(F)cc2)cc1,6,-2,-7,16,-23,4,nt
CCN1C(=O)/C(=C/c2ccc(C)s2)NC1=S,36,-7,30,-4,-1,41*,-18
CCNC(=S)N/N=C/c1cn(Cc2ccc(F)cc2)c2ccccc12,32,22,40,20,9,43*,51*
COc1ccc(CC(=O)NNC(=O)COc2ccc(F)cc2)cc1S(=O)(=O)N1CCOCC1,10,nt,1,-10,2,0,nt
CCOc1cc(-c2cc(-c3ccc(C)o3)nc(N)c2C#N)ccc1O,40,16,31,6,-79,43*,21
COCC1CCN(C(=O)c2cc(COc3ccc(C)c(C)c3)on2)C1 (stereo not given),4,7,13,34,11,3,nt
Cc1onc(-c2ccccc2)c1C(=O)NCc1ccccc1F,0,-7,2,16,7,-16,nt
COc1ccc(NC(=O)CSc2n[nH]c(CNc3cccc(C)c3)n2)cc1,11,-2,11,11,0,-12,nt
CC(C)(C)OC(=O)N1Cc2ccccc2C[C@H]1C(=O)NCC(=O)NC1CCCCC1,18,-1,10,5,-13,13,nt
COc1ccc(C2=NN3C(=O)c4c(ccc(OC)c4OC)C3C2)cc1 (stereo not given),13,-1,41,23,10,37,nt
Cc1ccccc1-n1c(-c2csc(C)c2C)n[nH]c1=S,28,6,16,4,-6,18,nt
CC12CCC(C(=O)NCc3ccc4c(c3)OCO4)(C(=O)C1=O)C2(C)C (stereo not given),35,-4,27,3,7,41*,1
COC(=O)c1[nH]c(C)c(/C(O)=C2\C(=O)C(=O)N(CCN3CCOCC3)C2c2ccco2)c1C (stereo not given),-13,0,-2,2,8,-1,nt
N/C(=N\OC(=O)c1cc([N+](=O)[O-])ccc1Cl)c1ccccn1,19,-3,28,5,10,10,nt
COc1cc2c(cc1NC(=O)COC(=O)Cn1cnc3ccccc31)oc1ccccc12,26,16,-8,40,-24,41*,-11
Cc1cc(C)n(-c2nc(NC(C)(C)C)nc(NC(C)(C)C)n2)n1,35,111*,42,-15,-31,45*,43*
COc1ccc(/C=C(/C(=O)Nc2ccccc2C(=O)NC(C)C)c2ccccc2)cc1,35,39,2,19,nt,33,nt
Cc1ccc(C)c(NC(=S)N/N=C/C(C)c2ccccc2)c1 (stereo not given),38,1,26,14,-6,49*,26
Cc1ccc(S(=O)(=O)NC2CCCc3ccccc32)cc1C (stereo not given),35,15,12,9,3,45*,-4
O=C(/C=C/c1ccccc1Cl)c1cccnc1,29,9,15,-14,71,4,nt
Cc1ccc(CNC(=S)NC2CCC(C(C)(C)C)CC2)cc1 (stereo not given),36,66*,43,31,-71,42*,18
Cc1ccc(C2/C(=C(\O)c3ccc4c(c3)OCCO4)C(=O)C(=O)N2CC2CCCO2)cc1 (stereo not given),-3,nt,0,21,15,-4,nt
CCC(c1nnc(SCc2nc3ccccc3s2)n1Cc1ccccc1)N(C)C (stereo not given),33,-1,23,22,10,41*,-18
